Reference: PubChem BioAssay (NCATS)
Inconclusive results are not listed. Entries that show only a call come without a potency. Active and inactive are the calls of the source. The call rests on the fitted dose curve; in most records, active means well fitted curve in the direction sought with a large enough effect; inconclusive means small, poorly fitted or top-dose-only effect, or another doubt; inactive means no such curve, though single readings can be large; an effect the other way counts as inactive or inconclusive.

Tests used:
[1] = qHTS to identify inhibitors of the type 1 interferon - major histocompatibility complex class I in skeletal muscle: primary screen against the NCATS LOPAC collection (AID 1347405);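 further: lytic HiBiT luminescence reporting HLA-B protein level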; further: potency means the concentration at half of the fitted maximal effect
Outline: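 Immortalized human C25cl48 myoblasts with HiBiT knocked into endogenous HLA-B*08:01 were stimulated with 4.0 ng/ml IFN-beta and given compounds in a 7-point, 1:4.3 titration from 46 uM final; after 24 hrs, lytic HiBiT luminescence was read.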

[2] = qHTS for inhibitors of adenylyl cyclases using a fission yeast platform: a pilot screen against the NCATS LOPAC library (AID 1347410)
Outline: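 Fission yeast qHTS: CHP2027 cells (AC9-GNAS-PDE4D2, fbp1-GFP), 5x10^6 cells/mL working density, EMM + His/Lys/Ura; LOPAC at up to 57 µM final; 18 h dark, 30C; GFP by laser cytometry. DPI positive control, DMSO vehicle.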

[3] = Validation qHTS assay for inhibitors of Activation Induced Cytidine Deaminase (AID): UDG Counterscreen signal (AID 1347427)
Outline: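 Counterscreen read of UDG activity (2 U/mL, 4/3x) in the FRET deamination format with AID (1 uM, 4/3x), DJC20/DJC23 substrates (250 nM, 4x), 4 h at room temperature. NaOH stop, fluorescence at 560 ex/665 em.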

SMILES | Potency [1] | outcome [2] | Potency [3]
O=C1OC(=O)C2C3CCC(O3)C12 (configuration not stated) | inactive | inactive | inactive
N[C@H](C(=O)O)c1cc(O)cc(O)c1 | inactive | inactive | inactive
Nc1ncnc2c1ncn2C1CCCO1 (configuration not stated) | inactive | inactive | inactive
CC(O)C(O)[C@H]1CNc2nc(N)[nH]c(=O)c2N1 (some centres not stated) | inactive | inactive | inactive
Cc1cccc(C2CN(C)CCc3c2cc(O)c(O)c3Cl)c1 (configuration not stated) | inactive | inactive | inactive
C=C1C[C@@]23CC[C@H]4[C@@](C)(CCC[C@@]4(C)C(=O)O)[C@@H]2CC[C@]1(O)C3 | inactive | inactive | inactive
Nn1nnc2ccccc21 | inactive | inactive | inactive
c1ccc2c(c1)CC(N1CCN(c3cccc4c3OCCO4)CC1)C2 | inactive | inactive | inactive
O=c1onc2n1-c1cc(Br)ccc1OC2 | inactive | inactive | inactive
Cc1cccc(C(=O)NCN2CCN(c3ccccc3C#N)CC2)c1 | inactive | inactive | inactive
NC(=O)CC[C@H](N)C(=O)O | inactive | inactive | inactive
Cn1ccnc1 | inactive | inactive | inactive
CN(C)CCCc1cc(C(=O)Nc2ccc(-c3ccncc3)cc2)ccc1O | inactive | inactive | inactive
O=c1[nH]c(=O)c2nc3ccccc3nc2[nH]1 | inactive | inactive | inactive
NOCC(=O)O | inactive | inactive | inactive
OC1(c2ccc(Cl)cc2)CCN(Cc2c[nH]c3ccccc23)CC1 | inactive | inactive | inactive
CCc1ccc2c(-c3cccc(Cl)c3)nc(=O)n(CC)c2n1 | inactive | inactive | inactive
N[C@H](C(=O)O)[C@H](Cc1ccccc1)C(=O)O | inactive | inactive | inactive
COc1ccc2c(c1)CCC1C2CC[C@@]2(C)C1CC[C@@H]2NCCCCCCN1C(=O)C=CC1=O (some centres not stated) | inactive | inactive | inactive
Nc1ncnc2c1ncn2C1CCCC1 | inactive | inactive | inactive
COc1ccccc1N1CCN(CCCNc2c(C)c(=O)n(C)c(=O)n2C)CC1 | inactive | inactive | inactive
CC(=O)O[C@H]1Cc2ccccc2N(C(N)=O)c2ccccc21 | inactive | inactive | inactive

SMILES | Potency [1] | outcome [2] | Potency [3]
CCCCS(=N)(=O)CC[C@H](N)C(=O)O (some centres not stated) | inactive | inactive | inactive
CCCCCCCCCC[Si](C)(C)CCC(=O)NC(Cc1ccc(C)cc1)c1ccccc1 (configuration not stated) | inactive | inactive | inactive
NC(C(=O)N[C@@H]1C(=O)N2C(C(=O)O)=C(Cl)CS[C@H]12)c1ccccc1 (some centres not stated) | inactive | inactive | inactive
CO/N=C(\C(=O)N[C@@H]1C(=O)N2C(C(=O)O)=C(CSc3nc(=O)c(O)nn3C)CSC12)c1csc(N)n1 (some centres not stated) | inactive | inactive | inactive
Cc1ccc([N+](=O)[O-])cc1S(=O)(=O)N(C)C | inactive | inactive | inactive
C=CC[C@H](N)C(=O)O | inactive | inactive | inactive
Brc1c(Br)c(Br)c2[nH]cnc2c1Br | 12.6 µM (active) | inactive | inactive
CCCCCCC(=O)OC1CC(C)(C)NC(C)(C)C1 | inactive | inactive | inactive
CC(C)(C)c1cc(/C=C(\C#N)C(N)=S)cc(C(C)(C)C)c1O | inactive | inactive | inactive
CC1CNCCN1S(=O)(=O)c1cccc2cnccc12 (configuration not stated) | inactive | inactive | inactive
CCN1C(=O)C=CC1=O | inactive | inactive | inactive
CN1C2CCC1CC(OC(c1ccccc1)c1ccccc1)C2 (configuration not stated) | inactive | inactive | inactive
Cc1cc(Cn2cnc3c2C[C@@H](C(=O)O)N(C(=O)C(c2ccccc2)c2ccccc2)C3)ccc1N | inactive | inactive | inactive
CCCN(CCc1ccccc1)C1CCc2c(O)cccc2C1 (configuration not stated) | inactive | inactive | inactive
NC1CCN(O)C1=O (configuration not stated) | inactive | inactive | inactive
O=c1[nH]ccc2c(O)cccc12 | inactive | inactive | inactive
N[C@@H](CCCC(=O)O)C(=O)O | inactive | inactive | inactive
COC(=O)C(N)Cc1ccc(Cl)cc1 (configuration not stated) | inactive | inactive | inactive
OC[C@H]1NC[C@@H](O)[C@@H]1O | inactive | inactive | inactive
CC(N)(C(=O)O)c1ccc(C(=O)O)cc1 (configuration not stated) | inactive | inactive | inactive
C#CCn1c(=O)c2c(ncn2C)n(C)c1=O | inactive | inactive | inactive
CC(C)NCC(O)COc1ccc(CC(N)=O)cc1 (configuration not stated) | inactive | inactive | inactive
